# Laboratory results: ChEMBL document CHEMBL3988442, “University of Dundee, Small-Polar-MMV Screening Library” (2021)
# For some assays here: Entries with a potency or affinity are not part of this list.
# Columns and labels:
# Design in all cases: scale not given: direction of the effect not stated beside the values
# [1] = molecular target: Protein translocase subunit SecA (Escherichia coli (strain K12)) (UniProt P10408); test: Assay to Identify E. coli SecA ATPase Inhibitors; type: functional; details: 30 µM
# Protein translocase subunit SecA (Escherichia coli (strain K12)), sequence (P10408 whole entry): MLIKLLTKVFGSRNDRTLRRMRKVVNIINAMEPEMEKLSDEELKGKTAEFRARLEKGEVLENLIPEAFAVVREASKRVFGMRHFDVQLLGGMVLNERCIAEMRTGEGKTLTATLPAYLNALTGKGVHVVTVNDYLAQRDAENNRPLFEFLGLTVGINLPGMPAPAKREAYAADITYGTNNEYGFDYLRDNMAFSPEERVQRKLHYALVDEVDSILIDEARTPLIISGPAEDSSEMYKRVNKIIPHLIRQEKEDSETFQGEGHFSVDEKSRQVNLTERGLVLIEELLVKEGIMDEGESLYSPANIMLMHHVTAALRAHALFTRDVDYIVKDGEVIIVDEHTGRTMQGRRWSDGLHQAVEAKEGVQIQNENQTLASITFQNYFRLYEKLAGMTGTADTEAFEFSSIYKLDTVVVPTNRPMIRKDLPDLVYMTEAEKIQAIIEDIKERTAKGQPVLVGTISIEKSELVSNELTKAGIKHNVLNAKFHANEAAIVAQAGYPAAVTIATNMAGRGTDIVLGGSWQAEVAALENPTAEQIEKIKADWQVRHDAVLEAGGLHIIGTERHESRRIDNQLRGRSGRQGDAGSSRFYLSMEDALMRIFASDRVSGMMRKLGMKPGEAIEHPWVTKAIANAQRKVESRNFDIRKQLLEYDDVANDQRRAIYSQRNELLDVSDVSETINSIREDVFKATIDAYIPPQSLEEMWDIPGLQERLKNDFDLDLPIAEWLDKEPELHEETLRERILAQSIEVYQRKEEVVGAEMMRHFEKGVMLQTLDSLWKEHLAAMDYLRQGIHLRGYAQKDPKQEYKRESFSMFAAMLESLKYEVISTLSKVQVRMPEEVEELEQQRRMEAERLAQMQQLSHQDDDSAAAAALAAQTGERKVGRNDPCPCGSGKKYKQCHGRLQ
# [2] = molecular target: T1, Ubiquitin-activating enzyme e1, putative (Leishmania donovani (strain BPK282A1)) (UniProt E9BSI1); test: Leishmania donovani Ubiquitin Activating Enzyme (LdE1); type: functional; details: 30 µM
# T1 sequence (whole entry): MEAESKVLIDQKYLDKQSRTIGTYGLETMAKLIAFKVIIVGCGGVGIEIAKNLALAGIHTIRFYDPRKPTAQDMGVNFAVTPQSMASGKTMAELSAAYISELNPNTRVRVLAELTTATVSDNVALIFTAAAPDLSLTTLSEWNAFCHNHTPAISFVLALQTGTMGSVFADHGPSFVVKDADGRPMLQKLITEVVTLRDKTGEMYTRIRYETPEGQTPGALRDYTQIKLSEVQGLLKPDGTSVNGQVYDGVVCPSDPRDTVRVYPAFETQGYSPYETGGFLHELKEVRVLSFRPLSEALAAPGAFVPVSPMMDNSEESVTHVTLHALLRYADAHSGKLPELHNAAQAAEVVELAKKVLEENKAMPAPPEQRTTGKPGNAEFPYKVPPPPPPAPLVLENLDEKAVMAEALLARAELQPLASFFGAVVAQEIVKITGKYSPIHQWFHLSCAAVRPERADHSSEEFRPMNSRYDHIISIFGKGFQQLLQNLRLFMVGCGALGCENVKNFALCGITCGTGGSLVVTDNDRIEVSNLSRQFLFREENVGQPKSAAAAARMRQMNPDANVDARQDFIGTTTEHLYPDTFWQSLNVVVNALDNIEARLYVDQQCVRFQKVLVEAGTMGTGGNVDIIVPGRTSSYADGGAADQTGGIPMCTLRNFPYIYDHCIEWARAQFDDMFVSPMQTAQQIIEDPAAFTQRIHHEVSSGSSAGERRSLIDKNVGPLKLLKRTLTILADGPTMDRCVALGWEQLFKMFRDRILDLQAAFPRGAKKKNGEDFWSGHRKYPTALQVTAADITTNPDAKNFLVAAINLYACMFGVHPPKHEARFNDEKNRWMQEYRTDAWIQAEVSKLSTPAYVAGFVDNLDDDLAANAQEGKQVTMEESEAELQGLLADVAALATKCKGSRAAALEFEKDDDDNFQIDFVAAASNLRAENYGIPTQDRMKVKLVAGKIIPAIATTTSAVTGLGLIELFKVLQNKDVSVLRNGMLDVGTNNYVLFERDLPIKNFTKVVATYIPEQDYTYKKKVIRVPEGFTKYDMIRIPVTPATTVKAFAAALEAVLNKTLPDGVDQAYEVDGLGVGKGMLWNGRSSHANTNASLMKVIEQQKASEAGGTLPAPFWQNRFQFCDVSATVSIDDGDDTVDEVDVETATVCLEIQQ
# [3] = molecular target: Sialic acid-binding Ig-like lectin 9 (Homo sapiens) (UniProt Q9Y336); test: Hs-Siglec9 ALPHAscreen SOP 20170721; details: 10 µM
# Sialic acid-binding Ig-like lectin 9 (Homo sapiens), sequence (Q9Y336 whole entry): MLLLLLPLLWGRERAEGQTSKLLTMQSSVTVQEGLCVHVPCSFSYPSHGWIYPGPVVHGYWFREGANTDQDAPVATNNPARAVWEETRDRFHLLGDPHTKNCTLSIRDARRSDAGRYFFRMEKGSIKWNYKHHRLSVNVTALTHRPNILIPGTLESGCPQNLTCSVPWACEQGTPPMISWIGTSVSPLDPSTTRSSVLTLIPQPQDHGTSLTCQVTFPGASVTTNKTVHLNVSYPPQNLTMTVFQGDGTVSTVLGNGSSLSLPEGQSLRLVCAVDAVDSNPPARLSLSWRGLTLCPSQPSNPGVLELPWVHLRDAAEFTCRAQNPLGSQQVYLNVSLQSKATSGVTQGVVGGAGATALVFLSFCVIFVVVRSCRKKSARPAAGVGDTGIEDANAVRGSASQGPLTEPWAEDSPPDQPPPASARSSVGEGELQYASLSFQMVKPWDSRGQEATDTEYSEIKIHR
# Trypanosoma cruzi = test: Trypanosoma cruzi phosphomannomutase and mannose-1-phosphate guanylyltransferase assay; type: functional; details: 10 µM
# [4] = molecular target: T2, Arginase-2, mitochondrial (Homo sapiens) (UniProt P78540); test: in vitro enzyme assay to detect the production of urea directly proportional to the activity of Arginase II; type: functional; details: 33.3 µM; further: in the data most compounds retested in dose-response had high values
# T2 sequence (whole entry): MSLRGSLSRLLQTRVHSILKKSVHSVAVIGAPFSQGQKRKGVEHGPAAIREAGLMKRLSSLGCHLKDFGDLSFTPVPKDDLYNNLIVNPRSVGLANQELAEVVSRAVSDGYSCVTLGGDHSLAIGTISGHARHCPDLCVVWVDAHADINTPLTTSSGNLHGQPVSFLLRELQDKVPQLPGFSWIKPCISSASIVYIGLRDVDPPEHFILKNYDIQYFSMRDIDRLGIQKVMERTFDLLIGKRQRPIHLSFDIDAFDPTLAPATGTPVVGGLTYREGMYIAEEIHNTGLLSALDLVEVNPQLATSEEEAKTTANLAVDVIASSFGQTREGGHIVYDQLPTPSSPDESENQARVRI
# [5] = molecular target: T3, Proteasome subunit beta (Trypanosoma cruzi) (UniProt O96673); test: Trypanosoma cruzi proteasome chymotrypsin-like activity (TcProtChymo) assay.; further: in the data most compounds retested in dose-response had high values; type: functional; details: 9.37 µM
# T3 sequence (whole entry): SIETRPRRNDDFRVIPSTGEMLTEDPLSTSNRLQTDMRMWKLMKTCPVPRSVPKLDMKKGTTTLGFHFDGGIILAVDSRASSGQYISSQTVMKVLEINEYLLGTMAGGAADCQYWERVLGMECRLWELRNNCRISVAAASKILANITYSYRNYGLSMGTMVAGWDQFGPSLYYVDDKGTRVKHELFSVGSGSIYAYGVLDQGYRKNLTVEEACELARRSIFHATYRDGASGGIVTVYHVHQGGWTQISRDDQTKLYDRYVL
# Homo sapiens = species: Homo sapiens; test: To identify inhibition of the IFN signalling (Jak-Stat) pathway via expression of an eGFP reporter gene under the control of an IFN-stimulated response element (ISRE) containing MxA promoter.; type: functional; details: 30 µM
# [6] = molecular target: T4, Tyrosyl-tRNA synthetase, putative (Trypanosoma cruzi (strain CL Brener)) (UniProt Q4DSP6); test: Trypanosoma cruzi tyrosyl tRNA synthetase (TcYRS) _High Tyrosine SOP; type: functional; details: 30 µM; further: in the data most compounds retested in dose-response had high values
# T4 sequence (whole entry): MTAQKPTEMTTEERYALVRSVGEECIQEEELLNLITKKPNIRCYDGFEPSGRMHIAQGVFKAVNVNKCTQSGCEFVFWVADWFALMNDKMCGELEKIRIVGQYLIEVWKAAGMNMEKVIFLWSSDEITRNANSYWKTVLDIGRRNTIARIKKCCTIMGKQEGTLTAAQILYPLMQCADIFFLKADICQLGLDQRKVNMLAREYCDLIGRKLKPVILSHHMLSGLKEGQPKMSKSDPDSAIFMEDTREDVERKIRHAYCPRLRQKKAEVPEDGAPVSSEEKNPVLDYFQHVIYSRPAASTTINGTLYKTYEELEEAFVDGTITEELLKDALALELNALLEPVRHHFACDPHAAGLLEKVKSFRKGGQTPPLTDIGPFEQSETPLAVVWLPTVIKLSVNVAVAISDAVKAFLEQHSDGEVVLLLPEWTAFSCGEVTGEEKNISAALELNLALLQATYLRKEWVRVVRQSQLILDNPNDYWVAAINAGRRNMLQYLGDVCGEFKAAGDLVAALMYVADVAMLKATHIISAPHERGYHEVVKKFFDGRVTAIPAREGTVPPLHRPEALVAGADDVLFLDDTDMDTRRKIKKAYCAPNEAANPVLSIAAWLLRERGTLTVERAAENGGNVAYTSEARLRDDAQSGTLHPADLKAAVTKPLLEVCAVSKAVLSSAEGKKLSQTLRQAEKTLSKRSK
# [7] = molecular target: T4, Tyrosyl-tRNA synthetase, putative (Trypanosoma cruzi (strain CL Brener)); test: Trypanosoma cruzi tyrosyl tRNA synthetase (TcYRS) SOP; type: functional; details: 30 µM
# [8] = molecular target: Chromo domain-containing protein 1 (Saccharomyces cerevisiae (strain ATCC 204508 / S288c) (Baker's yeast)) (UniProt P32657); test: ScCHD-1 Enzyme Inhibition Assay; type: functional; details: 30 µM; further: in the data most compounds retested in dose-response had high values
# Chromo domain-containing protein 1 (Saccharomyces cerevisiae (strain ATCC 204508 / S288c) (Baker's yeast)), sequence (P32657 whole entry, the tested form may be a part): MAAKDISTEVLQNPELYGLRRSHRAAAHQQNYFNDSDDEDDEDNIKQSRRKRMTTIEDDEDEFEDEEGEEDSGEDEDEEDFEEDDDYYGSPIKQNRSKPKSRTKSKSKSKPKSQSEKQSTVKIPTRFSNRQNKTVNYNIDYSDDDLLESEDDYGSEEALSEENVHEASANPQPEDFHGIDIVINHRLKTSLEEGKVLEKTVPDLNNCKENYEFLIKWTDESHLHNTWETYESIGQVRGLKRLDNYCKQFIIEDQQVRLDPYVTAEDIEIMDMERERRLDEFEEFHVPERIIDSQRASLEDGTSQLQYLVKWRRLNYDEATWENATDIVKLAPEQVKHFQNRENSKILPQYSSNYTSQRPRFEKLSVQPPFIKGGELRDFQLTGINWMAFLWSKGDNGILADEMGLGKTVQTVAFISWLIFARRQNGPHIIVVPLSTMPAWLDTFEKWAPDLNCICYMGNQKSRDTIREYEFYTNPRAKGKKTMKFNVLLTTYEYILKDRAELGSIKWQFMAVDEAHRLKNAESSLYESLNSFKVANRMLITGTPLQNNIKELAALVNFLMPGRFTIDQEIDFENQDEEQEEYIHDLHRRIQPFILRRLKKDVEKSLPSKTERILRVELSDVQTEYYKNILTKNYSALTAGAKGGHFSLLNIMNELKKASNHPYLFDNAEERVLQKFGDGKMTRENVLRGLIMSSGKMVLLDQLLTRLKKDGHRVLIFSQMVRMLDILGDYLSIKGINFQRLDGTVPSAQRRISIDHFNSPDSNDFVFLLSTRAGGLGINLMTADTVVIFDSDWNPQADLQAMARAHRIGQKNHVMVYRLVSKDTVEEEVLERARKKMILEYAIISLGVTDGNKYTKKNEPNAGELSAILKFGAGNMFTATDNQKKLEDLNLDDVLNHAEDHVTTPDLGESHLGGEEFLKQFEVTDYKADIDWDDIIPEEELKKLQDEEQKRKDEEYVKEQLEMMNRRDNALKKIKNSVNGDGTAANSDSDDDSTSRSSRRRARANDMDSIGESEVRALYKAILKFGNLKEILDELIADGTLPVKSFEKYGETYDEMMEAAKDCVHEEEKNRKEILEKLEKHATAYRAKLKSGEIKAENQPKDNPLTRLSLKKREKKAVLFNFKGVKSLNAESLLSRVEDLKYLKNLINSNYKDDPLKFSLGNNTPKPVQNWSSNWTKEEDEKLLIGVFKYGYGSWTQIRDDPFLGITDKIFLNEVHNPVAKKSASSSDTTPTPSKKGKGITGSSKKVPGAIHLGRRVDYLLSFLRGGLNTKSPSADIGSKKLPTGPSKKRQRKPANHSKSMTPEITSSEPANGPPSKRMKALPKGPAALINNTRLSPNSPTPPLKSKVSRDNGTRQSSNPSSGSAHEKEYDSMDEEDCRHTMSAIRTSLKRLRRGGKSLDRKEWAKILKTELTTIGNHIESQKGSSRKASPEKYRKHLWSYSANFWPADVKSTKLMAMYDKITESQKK
SMILES,Percent Effect [1] [%],Percent Effect [2] [%],Percent Effect [3] [%],Percent Effect (Trypanosoma cruzi) [%],Percent Effect [4] [%],Percent Effect [5] [%],Percent Effect (Homo sapiens) [%],Percent Effect [6] [%],Percent Effect [7] [%],Percent Effect [8] [%]
Cc1cncc(C2CCCN(C(=O)c3c[nH]c(=O)[nH]c3=O)C2)n1 (stereo not given),0.496,9.33,-0.809,-4.14,0.885,7.06,6.63,4.23,10,-18.3
COc1cc(N2CCCC(c3nccn3Cc3cscn3)C2)nc(N)n1 (stereo not given),-4.57,5.41,16.6,6.89,-22.7,15.1,25.7,6.92,14.6,-3.5
O=C1CC2(CCN(S(=O)(=O)c3cccs3)C2)CN1c1ccccc1 (stereo not given),-4.36,9.09,0.409,-2.81,3.65,2.83,8.75,-1.93,-2.5,-2.17
NCc1cn(-c2ccccc2C(=O)NCc2cccc(Cl)c2)cn1,0.846,9.33,-1.67,-7.3,1.33,6.4,-3.19,3.17,12.5,-24.5
Cc1ccccc1CC(=O)N(C)C1CCCC1,-3.46,13.3,-5.48,-4.62,3.1,16.2,17,3.68,7.69,-11.3
Cc1nc(C(=O)N2CCC(Cc3cnc4[nH]ccc4c3)C2)co1 (stereo not given),-3.17,6.67,-5.86,-1.97,-4.87,10.5,26.2,-2.12,-2.5,-18.2
c1ccc(-c2nc(CN3CCc4c(ncn4C4CC4)C3)cs2)cc1,-0.517,5.2,-12.1,-0.933,-7.99,16,28.5,12.8,18.8,-8.68
Cn1cc(CN2CCC3(CC2)CC(c2ccncc2)C(=O)N3)cn1 (stereo not given),-3,6.49,-3.92,-5.36,2.02,16.7,-2.28,3.68,10.3,-1.42
CNC(=O)N1C[C@H]2C[C@H](C(=O)Nc3ccccc3)[C@@H](C1)O2,-6.94,-35.1,1.87,0.0974,-3.24,11.7,1.26,4.74,10.3,13.9
O=C(CCSc1ccc(F)cc1)NS(=O)(=O)c1ccc2c(c1)OCCO2,-5.54,-10.3,-3.31,4.22,-2.05,13.1,1.97,-11,-1.21,-2.81
O=C(NCCO)c1ccn(-c2ccc3ccccn23)n1,-3.79,-32.5,-8.91,3.99,-8.5,19.1,7.26,11.1,-2.56,-0.759
CCCn1[nH]cc/c1=N\C(=O)CN1CCc2cnc(CC)nc2C1,0.849,0,1.8,-2.61,9.76,2.29,3.62,11.1,7.69,5.4
CC(C)CN1CCC2(CCN(Cc3ccsc3)CC2)C1=O,-2.7,11.7,1.92,0.938,0.913,6.78,-29.8,8.7,12.5,1.04
CCc1[nH]ncc1C(=O)N1CCCC(n2nc(C)nc2C)C1 (stereo not given),-6.31,2.56,-8.9,11.9,-1.23,2.82,7.13,0.478,8.43,-10.4
Nc1nccc(-c2c[nH]nc2C2CCCCC2)n1,1.44,10.7,-1.99,-6.83,3.1,17.9,99.6,1.58,0,-6.8
Cc1cc(N2CCC(NC(=O)C3CC3)CC2)nc(-c2ccncc2)n1,-0.846,23.4,0.849,2.98,-1.43,13,9.23,12.8,35.3,-0.543
CC(C)(C)n1ncc2c1NC(=O)CC2c1ccc(OCC(N)=O)cc1 (stereo not given),-6.78,5.41,-0.0971,0.097,1.75,11.8,-6.02,9.04,14.6,-0.195
CCc1ccc(CN2CCC3(CC2)NC(=O)CC3c2ccncc2)o1 (stereo not given),-9.93,6.49,-0.747,-3.21,-5.26,9.27,-2.1,0.526,7.69,-2.68
CCC1CN(C(=O)c2ccccc2N2CCCC2)CCN1C(C)C (stereo not given),-7.26,5.41,-0.153,-4.75,-5.94,5.31,-3.97,3.72,-7.32,-5.34
Cn1c(CN2CCCC2c2noc(C3CC3)n2)cc(=O)n(C)c1=O (stereo not given),-8.17,2.67,-1.87,-3.01,-3.99,5.85,13.9,0.526,0,-5.06
COCC1CC2(CCN(Cc3ccc(OC)cc3)CC2)CN1C(C)C (stereo not given),-6.15,-9.09,-0.064,-1.66,-4.05,0.0883,-19.4,0.526,2.56,1.65
Cc1cncc(C2CCCN(C(=O)c3cccn3C)C2)n1 (stereo not given),-1.26,17.3,-0.809,1.97,1.33,13.3,-5.79,7.41,12.5,-25
COC(=O)N1C[C@H]2CC[C@@H]1CN(Cc1cscn1)C2,-8.16,0,5.89,7.66,-1.05,9.93,28.6,5.85,14.6,-2.59
